# Experimental data taken from PubChem BioAssay (NCI).
# Values joined by “and” are separate entries in the source; they are usually repeats but may differ in a detail not shown here. Equal entries are not always repeated. Compounds without any hit were thinned out: in the full panel of roughly 83,000, 20% have a hit.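 For each line, cells grew in 96-well plates with the test compound present at a single concentration for 48 hours.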 Active and inactive are the calls of the source. How the source made its calls: active means growth percent below 10; inactive means the rest. Where a SMILES comes first, the peptide text is derived from it. The star is where a group is joined. Trt = c1ccc(C(c2ccccc2)(c2ccccc2)*)cc1; Cbz = O=C(OCc1ccccc1)*
# Tested on: NCI-H23 lung
# Assay: NCI-60 one-dose screen, 48 h (100 = growth as untreated, 0 = no growth, -100 = all killed)
# Details: 10 µM unless noted
row,Compound,growth
1,O=C(/C=C/c1cccc(Cl)c1)c1ccccc1,95.5% (inactive) and 97.5% (inactive)
2,O=C(Nc1cccc(Br)c1)Oc1ccc(Cl)c2cccnc12,-8.8% [100 µM] (active)
3,CN(C)c1ccc(/C=N/N=C(\C#N)[S][Sn]([Cl])([c]2ccccc2)[c]2ccccc2)cc1,28.6% (inactive)
4,O=C1N[C@H]2[C@H](CS[C@H]2CCCCC(=O)N(CCP(c2ccccc2)c2ccccc2)CCP(c2ccccc2)c2ccccc2)N1,67.8% (inactive)
5,NC(=S)N/N=C\c1nccc2c(C(F)(F)C(F)(F)C(F)(F)F)cccc12,9.5% (active)
6,O=C1c2ccccc2C(=O)c2sc(Nc3cccc(Cl)c3)nc21,-51.4% (active)
7,O[C@H]1[C@H]2c3cc4c(cc3CN3CCC(=C[C@@H]1O)[C@H]23)OCO4,15.3% (inactive)
8,CCCCCCCCCCCCCCCCOP(=O)([O-])OCC[N+](C)(C)C,73.6% (inactive)
9,Nc1ncnc2c1ncn2C1OC(CO)C(O)C1O (stereo unspecified),111% (inactive) and 93.6% (inactive) and 103% (inactive)
10,CCOc1ccc(-c2nc3ccc(-c4nc5ccc(N6CCN(C)CC6)cc5[nH]4)cc3[nH]2)cc1,-71.7% (active)
11,O=C(/C=C\c1cc(Br)ccc1O)/C=C/c1cc(Br)ccc1O,-11.9% (active)
12,CCC(=O)Sc1ccccc1C(=O)Nc1ccc(Cl)cc1,46.1% (inactive)
13,Oc1c(Br)c(Br)c(O)c(Br)c1Br,92.5% (inactive)
14,COc1ccccc1OC(=O)Oc1ccccc1OC,101% (inactive) and 95.5% (inactive)
15,O=C1c2cccnc2-c2nccc3c2c1nc1cc(Br)ccc13,-78.4% (active) and -66.2% (active)
16,Nc1ccc(SSc2ccc(N)cc2)cc1,89.9% (inactive)
17,Cc1ccc2nc(C[n+]3ccc4ccccc4c3)ccc2c1,42% (inactive)

row,Compound,growth
1,CN(C)CCOc1ccc2c(c1)C(=O)/C(=C\c1ncc([N+](=O)[O-])n1C)C2,-42.7% (active)
2,N#CSCc1c(Cl)cccc1Cl,34.7% (inactive)
3,C[N+](C)=c1ccc2nc3c(cc(NCCCNc4cc5oc6cc(=[N+](C)C)ccc-6nc5c5ccccc45)c4ccccc43)oc-2c1,-56.1% (active)
4,COC(=O)C(CSC(c1ccccc1)(c1ccccc1)c1ccccc1)NC(=O)C(CC(N)=O)NC(=O)OCc1ccccc1 (stereo not drawn) (Cbz-Asn-Cys(Trt)-OMe; configuration not given here),65.4% (inactive)
5,S=C(N/N=C/c1ccccn1)Nc1ccccn1,23.8% (inactive)
6,O=C(/C=C\c1ccccc1)N1c2ccccc2CC1c1c[nH]c2ccccc12 (stereo unspecified),59.5% (inactive)
7,CC(=Nc1ccc(N(C)C)cc1)c1ccccc1,66.4% (inactive)
8,Cc1cc(N)c2ccccc2[n+]1CCCCCCCCCC[n+]1c(C)cc(N)c2ccccc21,5.83% (active) and -29.4% (active)
9,N[C@H](C(=O)O)[C@@H]1CC(Cl)=NO1,22.8% [20 µM] (inactive)
10,Cc1c2ccccc2c(C)c2c1ccc1ccccc12,81.6% (inactive)
11,O=C(O)c1ccc2c3c(ncnc13)-c1ccccc1C2=O,-76.7% (active)
12,CCC(c1cccc(O)c1)C(CC)c1cccc(O)c1 (stereo unspecified),78.7% (inactive)
13,Cc1ccnc2c1ccc1c(C)ccnc12,21.7% (inactive)
14,N#CSCC(=O)c1ccc(Cl)cc1,9.41% (active)
15,NC(N)=N/N=C/c1ccc([N+](=O)[O-])o1,65.5% (inactive)
16,Oc1c(Cl)c2ccccc2c2ccccc12,103% (inactive)

# Tested on: NCI-H226 lung
# Assay: as above
# Details: 10 µM unless noted
row,Compound,growth
1,O=C(/C=C/c1cccc(Cl)c1)c1ccccc1,94.2% (inactive) and 74.4% (inactive)
2,O=C(Nc1cccc(Br)c1)Oc1ccc(Cl)c2cccnc12,14.5% [100 µM] (inactive)
3,CN(C)c1ccc(/C=N/N=C(\C#N)[S][Sn]([Cl])([c]2ccccc2)[c]2ccccc2)cc1,-69.4% (active)
4,O=C1N[C@H]2[C@H](CS[C@H]2CCCCC(=O)N(CCP(c2ccccc2)c2ccccc2)CCP(c2ccccc2)c2ccccc2)N1,89.5% (inactive)
5,NC(=S)N/N=C\c1nccc2c(C(F)(F)C(F)(F)C(F)(F)F)cccc12,-27.3% (active)
6,O=C1c2ccccc2C(=O)c2sc(Nc3cccc(Cl)c3)nc21,-44.3% (active)
7,O[C@H]1[C@H]2c3cc4c(cc3CN3CCC(=C[C@@H]1O)[C@H]23)OCO4,15.3% (inactive)
8,CCCCCCCCCCCCCCCCOP(=O)([O-])OCC[N+](C)(C)C,31.5% (inactive)
9,Nc1ncnc2c1ncn2C1OC(CO)C(O)C1O (stereo unspecified),105% (inactive) and 82.7% (inactive) and 103% (inactive)
10,CCOc1ccc(-c2nc3ccc(-c4nc5ccc(N6CCN(C)CC6)cc5[nH]4)cc3[nH]2)cc1,-85.5% (active)
11,O=C(/C=C\c1cc(Br)ccc1O)/C=C/c1cc(Br)ccc1O,-64.8% (active)
12,CCC(=O)Sc1ccccc1C(=O)Nc1ccc(Cl)cc1,52.7% (inactive)
13,Oc1c(Br)c(Br)c(O)c(Br)c1Br,113% (inactive)
14,COc1ccccc1OC(=O)Oc1ccccc1OC,99.7% (inactive) and 106% (inactive)
15,O=C1c2cccnc2-c2nccc3c2c1nc1cc(Br)ccc13,-43.8% (active) and -48.5% (active)
16,Nc1ccc(SSc2ccc(N)cc2)cc1,103% (inactive)
17,Cc1ccc2nc(C[n+]3ccc4ccccc4c3)ccc2c1,68.9% (inactive)

row,Compound,growth
1,CN(C)CCOc1ccc2c(c1)C(=O)/C(=C\c1ncc([N+](=O)[O-])n1C)C2,-38.5% (active)
2,N#CSCc1c(Cl)cccc1Cl,99.3% (inactive)
3,C[N+](C)=c1ccc2nc3c(cc(NCCCNc4cc5oc6cc(=[N+](C)C)ccc-6nc5c5ccccc45)c4ccccc43)oc-2c1,73.2% (inactive)
4,COC(=O)C(CSC(c1ccccc1)(c1ccccc1)c1ccccc1)NC(=O)C(CC(N)=O)NC(=O)OCc1ccccc1 (stereo not drawn) (Cbz-Asn-Cys(Trt)-OMe; configuration not given here),71.4% (inactive)
5,S=C(N/N=C/c1ccccn1)Nc1ccccn1,12.1% (inactive)
6,O=C(/C=C\c1ccccc1)N1c2ccccc2CC1c1c[nH]c2ccccc12 (stereo unspecified),67.3% (inactive)
7,CC(=Nc1ccc(N(C)C)cc1)c1ccccc1,59.3% (inactive)
8,Cc1cc(N)c2ccccc2[n+]1CCCCCCCCCC[n+]1c(C)cc(N)c2ccccc21,13.8% (inactive) and 31.5% (inactive)
9,N[C@H](C(=O)O)[C@@H]1CC(Cl)=NO1,38.1% [20 µM] (inactive)
10,Cc1c2ccccc2c(C)c2c1ccc1ccccc12,100% (inactive)
11,O=C(O)c1ccc2c3c(ncnc13)-c1ccccc1C2=O,52.4% (inactive)
12,CCC(c1cccc(O)c1)C(CC)c1cccc(O)c1 (stereo unspecified),82.7% (inactive)
13,Cc1ccnc2c1ccc1c(C)ccnc12,17.4% (inactive)
14,N#CSCC(=O)c1ccc(Cl)cc1,65.8% (inactive)
15,NC(N)=N/N=C/c1ccc([N+](=O)[O-])o1,100% (inactive)
16,Oc1c(Cl)c2ccccc2c2ccccc12,99.7% (inactive)
